Records with an inconclusive call do not appear. Activity calls are given as the source filed them. Unless noted, calls come from the whole dose curve; as a rule, active = well fitted curve in the direction sought with a large enough effect in the repeat runs; inconclusive = weak or mixed curves; inactive = no such curve, though single readings can be large; an effect the other way counts as inactive or inconclusive.
How the values were obtained:
[1] = qHTS assay to identify small molecule antagonists of the androgen receptor (AR) signaling pathway using the MDA cell line in the presence of 0.5 nM R1881 - cell viability counter screen (AID 1259242); note: nearly all actives have a fitted effect of over 45% in size
Procedure, shortened: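 Cells seeded at 3,000/well and allowed 5 hr at 37C, 0% CO2 before compound transfer and R1881 (0.5 nM final) addition; 16 hr later, live-cell protease fluorescence indicated cytotoxicity.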

[2] = target: Estrogen receptor (Homo sapiens) (UniProt P03372); assay: qHTS assay to identify small molecule antagonists of the estrogen receptor alpha (ER-alpha) signaling pathway using the BG1 cell line in the presence of 0.1 nM 17-beta-estradiol (AID 1259244); note: nearly all actives have a fitted effect of over 50% in size; note: potency is the fitted concentration of half-maximal effect
Estrogen receptor (Homo sapiens), sequence (P03372 whole entry, looked up): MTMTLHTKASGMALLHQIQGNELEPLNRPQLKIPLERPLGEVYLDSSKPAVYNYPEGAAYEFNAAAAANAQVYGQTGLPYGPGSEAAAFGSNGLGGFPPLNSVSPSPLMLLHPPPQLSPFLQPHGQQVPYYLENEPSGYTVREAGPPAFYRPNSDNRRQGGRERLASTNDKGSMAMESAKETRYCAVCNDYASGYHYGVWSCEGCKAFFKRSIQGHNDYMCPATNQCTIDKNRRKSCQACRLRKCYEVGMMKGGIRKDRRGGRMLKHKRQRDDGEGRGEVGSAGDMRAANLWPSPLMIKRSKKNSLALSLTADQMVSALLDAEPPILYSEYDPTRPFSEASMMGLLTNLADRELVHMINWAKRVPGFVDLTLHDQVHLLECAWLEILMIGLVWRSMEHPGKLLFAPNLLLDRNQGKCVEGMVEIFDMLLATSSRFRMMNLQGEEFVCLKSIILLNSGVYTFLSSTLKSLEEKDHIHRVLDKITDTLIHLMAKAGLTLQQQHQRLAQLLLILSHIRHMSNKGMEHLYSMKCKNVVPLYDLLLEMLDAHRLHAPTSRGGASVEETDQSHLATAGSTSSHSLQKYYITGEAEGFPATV
Procedure, shortened: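 Luciferase signal from VM7Luc4E2 ERE-reporter cells, co-dosed with test compound and 0.1 nM final 17beta-estradiol for 22 h, read with ONE-Glo.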

[3] = qHTS assay to identify small molecule HDAC inhibitors (AID 1259364); note: potency is the fitted concentration of half-maximal effect;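 note: wild-type HCT-116 cells with endogenous class I/II HDAC activity; nearly all actives have a fitted effect of over 45% in size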
Procedure, shortened: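 HCT-116 wt cells, 1,500/well, overnight attach. Compounds (DMSO) 2 h, 37 °C. HDAC-Glo I/II, 30 min RT. Luminescence.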

[4] = qHTS assay to identify small molecule HDAC inhibitors - cell viability counter screen (AID 1259365); note: nearly all actives have a fitted effect of over 50% in size; note: potency is the fitted concentration of half-maximal effect
Procedure, shortened: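 Luminescence from CellTiter-Glo, developed 30min at room temperature, reports viability of wild-type HCT-116 cells treated 2hr with compounds at 37 C and 5% CO2 after overnight plating.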

[5] = qHTS assay to identify small molecule agonists of the sonic hedgehog signaling (Shh) pathway (AID 1259368; calls by dose curve;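 note: NIH/3T3-derived 3T3Gli1-Luc cells carrying a stable Gli1-driven firefly luciferase reporter; series mostly up to about 92 µM; nearly all actives have a fitted effect of over 15% in size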)
Procedure, shortened: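 Following a 24 hr incubation with DMSO-dissolved compounds at 37 C, 5% CO2, Gli1-Luc NIH/3T3-derived cells received luciferase reagent for 30 min at room temperature prior to luminescence measurement.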

[6] = target: Estrogen receptor beta (Homo sapiens) (UniProt Q92731); assay: qHTS assay to identify small molecule antagonists of the estrogen receptor beta (ER-beta) signaling pathway (AID 1259378; active = well fitted inhibition curve with a large enough effect in the signal ratio in the repeat runs, not every such curve was filed as active; the % refers to the signal ratio; note: potency is the fitted concentration of half-maximal effect)
Estrogen receptor beta (Homo sapiens), sequence (Q92731 whole entry, looked up): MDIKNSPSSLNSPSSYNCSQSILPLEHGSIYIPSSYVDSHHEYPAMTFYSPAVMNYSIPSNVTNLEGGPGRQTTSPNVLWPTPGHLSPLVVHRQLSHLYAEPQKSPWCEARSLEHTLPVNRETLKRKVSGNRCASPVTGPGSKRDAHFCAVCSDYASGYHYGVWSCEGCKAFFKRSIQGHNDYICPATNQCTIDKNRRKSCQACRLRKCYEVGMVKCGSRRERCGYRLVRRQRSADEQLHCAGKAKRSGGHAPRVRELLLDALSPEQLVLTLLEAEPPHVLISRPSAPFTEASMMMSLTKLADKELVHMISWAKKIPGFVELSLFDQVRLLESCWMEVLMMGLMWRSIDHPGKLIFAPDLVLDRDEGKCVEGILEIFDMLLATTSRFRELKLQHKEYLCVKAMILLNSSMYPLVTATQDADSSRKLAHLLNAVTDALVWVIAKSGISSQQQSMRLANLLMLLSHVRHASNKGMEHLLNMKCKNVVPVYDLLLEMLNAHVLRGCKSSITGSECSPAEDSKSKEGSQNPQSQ
Procedure, shortened: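 Antagonist mode: compounds added to beta-lactamase reporter HEK293T ER-beta-UAS cells stimulated with E2 (1nM final), 16 hr at 37C. LiveBLAzer B/G FRET substrate, 2 hours room temperature, fluorescence read-out.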

[7] = qHTS assay to identify small molecule agonists of the androgen receptor (AR) signaling pathway in the presence of an antagonist - cell viability counter screen (AID 1259379); note: nearly all actives have a fitted effect of over 25% in size; note: potency is the fitted concentration of half-maximal effect
Procedure, shortened: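 Each compound was tested at 15 concentrations on MDA-kb2 cells in the presence of 3.0uM nilutamide. Viability was measured by CellTiter-Fluor fluorescence after a 16 hr incubation at 37C in a CO2-free atmosphere.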

[8] = qHTS assay to identify small molecule agonists of the estrogen receptor beta (ER-beta) signaling pathway - cell viability counter screen (AID 1259380); note: nearly all actives have a fitted effect of over 30% in size; note: potency is the fitted concentration of half-maximal effect
Procedure, shortened: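 Compounds dissolved in DMSO were pin-transferred onto ER-beta-UAS-bla HEK293T cells that had settled 6 hr, and exposure ran 16 hr at 37C. Following the reporter read, CellTiter-Glo luminescence after 30 min at room temperature indicated cytotoxicity.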

[9] = qHTS assay to identify small molecule antagonists of the estrogen receptor beta (ER-beta) signaling pathway - cell viability counter screen (AID 1259382);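 note: HEK293T cells carrying ER-beta-UAS-bla reporter stimulated with estradiol; series mostly up to about 92 µM; nearly all actives have a fitted effect of over 55% in size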
Procedure, shortened: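 CellTiter-Glo ATP luminescence measured after the LiveBLAzer read in the same wells; ER-beta-UAS-bla HEK293T cells, 16 hr compound treatment with 1nM 17-beta-estradiol agonist at 37C, 5% CO2.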

[10] = target: Estrogen receptor (Homo sapiens) (UniProt P03372); assay: qHTS assay to identify small molecule agonists of the estrogen receptor alpha (ER-alpha) signaling pathway in the presence of an antagonist (AID 1259383; calls by dose curve; note: top concentration of the series differs between compounds; nearly all actives have a fitted effect of over 15% in size)
Procedure, shortened: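 Luminescent ERE-luciferase reporter, VM7Luc4E2 cells (endogenous ER-alpha); 10.0nM ICI-182,780 final; 15-point compound titration; 22hr at 37C; ONE-Glo, 30min RT.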

[11] = qHTS assay to identify small molecule antagonists of the sonic hedgehog signaling (Shh) pathway (AID 1259369; calls by dose curve; note: nearly all actives have a fitted effect of over 45% in size; note: potency is the fitted concentration of half-maximal effect)
Procedure, shortened: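 Read-out is luminescence from a firefly luciferase gene controlled by the Gli1 response element, in 3T3Gli1-Luc cells pre-incubated 4hr then exposed to compounds and conditioned medium for 24hr.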

[12] = target: Estrogen receptor beta (Homo sapiens) (UniProt Q92731); assay: qHTS assay to identify small molecule agonists of the estrogen receptor beta (ER-beta) signaling pathway (AID 1259377; active = well fitted activation curve with a large enough effect in the signal ratio in the repeat runs, not every such curve was filed as active; the % refers to the signal ratio)
Procedure, shortened: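 HEK293T ER-beta-UAS-bla; 2% charcoal-stripped FBS; cells pre-incubated 6 hr, compound 16 hr, 37C/5% CO2; LiveBLAzer B/G FRET substrate 2 h RT; fluorescence intensity read.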

[13] = qHTS assay to identify small molecule agonists or antagonists of the thyroid stimulating hormone receptor (TSHR) signaling pathway - wild type cell line counter screen (AID 1259384; calls by dose curve)
Procedure, shortened: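 Counter screen in untransfected Hek293: compounds (15-point titration, triplicate) plus phosphodiesterase inhibitor Ro20-1724 added after 18 h plating; 30 min RT. Intracellular cAMP via competitive d2/cryptate immunoassay, 1 h incubation.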

[14] = target: Thyrotropin receptor (Homo sapiens) (UniProt P16473); assay: qHTS assay to identify small molecule antagonists of the thyroid stimulating hormone receptor (TSHR) signaling pathway (AID 1259385; calls by dose curve; note: nearly all actives have a fitted effect of over 20% in size)
Thyrotropin receptor (Homo sapiens), sequence (P16473 whole entry, looked up): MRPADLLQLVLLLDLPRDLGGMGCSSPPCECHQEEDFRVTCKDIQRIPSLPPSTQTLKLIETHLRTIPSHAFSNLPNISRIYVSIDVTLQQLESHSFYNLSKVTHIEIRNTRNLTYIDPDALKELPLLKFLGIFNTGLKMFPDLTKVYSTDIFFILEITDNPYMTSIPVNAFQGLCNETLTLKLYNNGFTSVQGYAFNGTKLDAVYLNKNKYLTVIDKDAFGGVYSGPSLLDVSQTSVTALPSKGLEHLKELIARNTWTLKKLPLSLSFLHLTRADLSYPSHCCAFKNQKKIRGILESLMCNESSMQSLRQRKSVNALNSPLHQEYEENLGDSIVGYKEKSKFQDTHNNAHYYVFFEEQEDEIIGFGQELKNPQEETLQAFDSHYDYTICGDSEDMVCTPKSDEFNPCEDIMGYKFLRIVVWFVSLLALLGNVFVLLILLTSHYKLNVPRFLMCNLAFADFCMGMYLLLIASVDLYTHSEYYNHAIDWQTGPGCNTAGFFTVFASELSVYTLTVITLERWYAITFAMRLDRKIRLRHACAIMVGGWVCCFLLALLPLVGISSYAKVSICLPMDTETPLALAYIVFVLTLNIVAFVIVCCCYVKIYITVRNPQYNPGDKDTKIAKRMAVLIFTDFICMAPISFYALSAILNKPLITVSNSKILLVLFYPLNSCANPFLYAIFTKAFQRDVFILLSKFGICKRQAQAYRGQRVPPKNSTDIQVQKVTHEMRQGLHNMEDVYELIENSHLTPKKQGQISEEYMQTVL
Procedure, shortened: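 Antagonist mode: compound-treated TSHR-expressing HEK293 cells were stimulated with 1.5 ng/mL TSH (final) in presence of Ro20-1724 for 30 min at RT. HTRF cAMP detection after 1 h; each compound tested at 15 concentrations, triplicate.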

[15] = qHTS assay to identify small molecule agonists of the estrogen receptor alpha (ER-alpha) signaling pathway in the presence of an antagonist - cell viability counter screen (AID 1259386);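 note: cells exposed to compounds for 22 h at 37 °C before the viability read; nearly all actives have a fitted effect of over 30% in size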; note: potency is the fitted concentration of half-maximal effect
Procedure, shortened: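 Using estrogen-depleted VM7Luc4E2 cells, the 15-concentration compound series was applied together with 10.0nM ICI-182,780 and incubated 22hr at 37C/5% CO2. Cell viability was then scored by CellTiter-Fluor.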

[16] = qHTS assay to identify small molecule agonists of the sonic hedgehog signaling (Shh) pathway - cell viability counter screen (AID 1259366); note: nearly all actives have a fitted effect of over 50% in size
Procedure, shortened: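 Cytotoxicity counter screen run in the same wells as the Shh reporter assay. NIH/3T3 cells carrying a Gli1 response element–driven luciferase were treated with DMSO-dissolved compounds for 24hr, and live-cell protease activity was measured with CellTiter-Fluor.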

[17] = qHTS assay to identify small molecule antagonists of the sonic hedgehog signaling (Shh) pathway - cell viability counter screen (AID 1259367); note: nearly all actives have a fitted effect of over 55% in size
Procedure, shortened: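 CellTiter-Fluor signal in conditioned medium-stimulated 3T3 Gli1-Luc cells, 23 hr compound exposure, 37C.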

[18] = qHTS assay to identify small molecule phospholipidosis (PLD) inducers (AID 1259344; active = well fitted curve in the direction sought with a large enough effect; an effect the other way counts as inactive or inconclusive; note: potency is the fitted concentration of half-maximal effect)
Procedure, shortened: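 Accumulated phospholipid, stained red by LipidTOX during 24 h compound treatment of HepG2 cells at 37 C, is quantified from images as pit number and intensity, normalised per cell using Hoechst-stained nuclei.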
% is set by controls: 0 for no effect and ±100 for the full control effect.

COc1ccc(C(=O)Nc2nc3ccccc3c(NCc3ccccc3)c2C#N)cc1
inactive: Potency [1] | Potency [3] | Potency [4] | outcome [5] | Potency [6] | Potency [7] | Potency [9] | Potency [10]
active: Potency [2] 10.9 µM | Potency [8] 27.3 µM

CC(=O)c1ccc2c(c1)N(CCCN(C)C)c1ccccc1S2
inactive: Potency [1] | Potency [2] | outcome [5] | Potency [11] | Potency [12] | Potency [7] | Potency [10] | Potency [13] | Potency [14] | Potency [15]

CCCCCCCCO[C@@H]1O[C@H](CO)[C@@H](O)[C@H](O)[C@H]1O
inactive: Potency [1] | Potency [2] | Potency [3] | Potency [16] | Potency [17] | Potency [11] | Potency [12] | Potency [6] | Potency [7] | Potency [8] | Potency [9] | Potency [10] | Potency [13] | Potency [14] | Potency [15]

CCCCCCCN
inactive: Potency [1] | Potency [3] | Potency [4] | Potency [16] | Potency [17] | outcome [5] | Potency [11] | Potency [12] | Potency [6] | Potency [7] | Potency [8] | Potency [9] | Potency [10] | Potency [13] | Potency [14] | Potency [15]

O=[N+]([O-])c1ccc2[nH]ncc2c1
inactive: Potency [1] | Potency [3] | Potency [4] | Potency [16] | Potency [17] | outcome [5] | Potency [11] | Potency [12] | Potency [6] | Potency [7] | Potency [8] | Potency [9] | Potency [10] | Potency [13] | Potency [14] | Potency [15]

CC(C)Nc1ccc(NC(C)C)c2c1C(=O)c1ccccc1C2=O
active: Potency [3] 12.7 µM | Potency [4] 12.7 µM | Potency [7] 11.3 µM | Potency [15] 11.3 µM
inactive: Potency [1] | Potency [16] | Potency [17] | outcome [5] | Potency [11] | Potency [12] | Potency [6] | Potency [9] | Potency [10] | Potency [13]

OC(C#CCN1CCCC1)(c1ccccc1)c1ccccc1
inactive: Potency [1] | Potency [18] | Potency [3] | Potency [4] | Potency [16] | outcome [5] | Potency [7] | Potency [8] | Potency [9] | Potency [13] | Potency [14] | Potency [15]
active: Potency [11] 3.76 µM

Nc1cccc(S(=O)(=O)c2cccc(N)c2)c1
inactive: Potency [1] | Potency [3] | Potency [4] | Potency [16] | Potency [17] | outcome [5] | Potency [11] | Potency [12] | Potency [7] | Potency [8] | Potency [9] | Potency [10] | Potency [13] | Potency [14] | Potency [15]

C=CCOC(=O)CCC1CCCCC1
inactive: Potency [1] | Potency [3] | Potency [4] | Potency [16] | Potency [17] | outcome [5] | Potency [11] | Potency [12] | Potency [6] | Potency [7] | Potency [8] | Potency [9] | Potency [13] | Potency [14] | Potency [15]

CCCCC
active: Potency [3] 1.69 µM
inactive: Potency [1] | Potency [18] | Potency [4] | Potency [16] | outcome [5] | Potency [12] | Potency [6] | Potency [7] | Potency [8] | Potency [9] | Potency [13] | Potency [14] | Potency [15]

C#Cc1cccc(Nc2ncnc3cc(OCCOC)c(OCCOC)cc23)c1
active: Potency [18] 10 µM | Potency [8] 2.66 µM
inactive: Potency [1] | Potency [3] | outcome [5] | Potency [9] | Potency [10] | Potency [14]

Cc1cccc(C)c1NC(=O)CN(CC(=O)O)CC(=O)O
inactive: Potency [1] | Potency [18] | Potency [3] | Potency [4] | Potency [16] | Potency [17] | Potency [11] | Potency [12] | Potency [6] | Potency [7] | Potency [8] | Potency [9] | Potency [13] | Potency [14] | Potency [15]

COc1cc2c(cc1OC)C(C(C(=O)N(CCc1ccc(OC)c(OC)c1OC)CCc1ccc(OC)c(OC)c1OC)c1ccccc1)=NCC2 (configuration not stated)
inactive: Potency [1] | Potency [18] | Potency [3] | Potency [4] | outcome [5] | Potency [12] | Potency [8] | Potency [9] | Potency [13] | Potency [14]

Clc1ccc(Cn2c(CN3CCCC3)nc3ccccc32)cc1
active: Potency [6] 11.9 µM
inactive: Potency [1] | Potency [18] | Potency [3] | Potency [4] | Potency [16] | Potency [17] | Potency [12] | Potency [7] | Potency [13] | Potency [15]

O=C1OC(=O)C2C3C=CC(C3)C12 (configuration not stated)
inactive: Potency [1] | Potency [3] | Potency [4] | Potency [16] | Potency [17] | outcome [5] | Potency [11] | Potency [12] | Potency [6] | Potency [7] | Potency [8] | Potency [9] | Potency [13] | Potency [14] | Potency [15]

CCCCC/C=C\C/C=C\CCCCCCCC(=O)NC(C)c1ccccc1 (configuration not stated)
active: Potency [11] 13.3 µM
inactive: Potency [1] | PLD induction [18] -2.94% [at 7.66 µM] | Potency [3] | Potency [4] | outcome [5] | Potency [7] | Potency [9] | Potency [10] | Potency [13]

Reference: PubChem BioAssay (Tox21)
